# Measured values taken from PubChem BioAssay AID881 (National Center for Advancing Translational Sciences (NCATS), 2007).
# In all, about 110,000 compounds went through this assay and about 610 (0.55%) were called active. Not shown: some 3% with an inconclusive outcome. The call rests on the fitted dose curve; in most records, active means well fitted inhibition curve with a large enough effect; inconclusive means small, poorly fitted or top-dose-only effect; inactive means no such curve, though single readings can be large or run the other way. The sample as a whole holds a higher share of actives than the screen did.
# Target: Polyunsaturated fatty acid lipoxygenase ALOX15B (Homo sapiens) (UniProt O15296)
# Sequence (O15296 whole entry, looked up): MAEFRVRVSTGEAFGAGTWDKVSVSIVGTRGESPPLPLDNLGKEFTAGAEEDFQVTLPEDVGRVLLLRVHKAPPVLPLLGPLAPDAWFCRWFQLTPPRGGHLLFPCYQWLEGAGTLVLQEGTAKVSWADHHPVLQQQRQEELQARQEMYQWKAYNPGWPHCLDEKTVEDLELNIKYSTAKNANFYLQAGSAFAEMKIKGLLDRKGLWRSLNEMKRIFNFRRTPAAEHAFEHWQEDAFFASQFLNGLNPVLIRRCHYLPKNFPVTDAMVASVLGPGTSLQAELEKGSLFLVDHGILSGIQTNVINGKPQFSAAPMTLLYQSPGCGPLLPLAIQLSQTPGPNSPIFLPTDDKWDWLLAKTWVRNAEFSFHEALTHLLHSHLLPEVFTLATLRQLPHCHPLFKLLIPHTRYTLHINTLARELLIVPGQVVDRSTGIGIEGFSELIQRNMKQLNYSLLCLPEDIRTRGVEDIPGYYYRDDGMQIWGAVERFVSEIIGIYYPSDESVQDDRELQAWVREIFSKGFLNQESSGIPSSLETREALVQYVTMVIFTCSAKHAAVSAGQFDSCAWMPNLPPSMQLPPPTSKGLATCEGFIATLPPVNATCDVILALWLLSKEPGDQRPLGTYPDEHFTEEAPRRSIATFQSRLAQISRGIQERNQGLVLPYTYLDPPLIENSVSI
# Test: qHTS Assay for Inhibitors of 15-hLO-2 (15-human lipoxygenase 2); further: nearly all actives have a fitted effect of over 60% in size
# Details: purified 15hLO-2, xylenol orange hydroperoxide absorbance; series mostly up to 57.1 µM; activity change, negative = inhibition: at the top concentration
# Summary of the method: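 Purified human 15hLO-2 (50 nM) preincubated 15 min with compound, then 45 uM arachidonic acid for 90 min at RT in 25 mM Hepes pH 7.5, 0.01% Triton X-100. Hydroperoxide detected by Fe-xylenol orange; 573/405 nm absorbance ratio.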
# On the % scale 0 is the no-effect control and ±100 the full control effect; potency means the concentration at half of the fitted maximal effect.
SMILES,"activity change, negative = inhibition",Potency
Cn1nc(-c2ccccc2)c(-c2nc(-c3ccc(Cl)cc3)no2)c1Cl,-4.91% (inactive),–
O=C(OC1CCCCC1=O)c1cccc(S(=O)(=O)NCc2ccccc2)c1 (stereo not given),-5.34% (inactive),–
O=C(NCc1ccco1)c1ccc(Cn2c(=O)c3sccc3n(Cc3ccc(F)cc3)c2=O)cc1,-11.1% (inactive),–
O=C(c1cccc(N2CCCC2=O)c1)N1CCOCC1,-6.64% (inactive),–
COc1ccc([N+](=O)[O-])cc1N(CC(O)Cn1nnc2ccccc21)S(=O)(=O)c1ccc(C)cc1 (stereo not given),-1.66% (inactive),–
Cc1ccc(-c2csc(NC(=O)c3cccs3)n2)cc1,27.2% (inactive),–
COC(=O)c1ccccc1NC(=O)CN(Cc1ccc(Cl)cc1)S(C)(=O)=O,7.94% (inactive),–
Cc1ccc(CC2(O)CCN(CCOc3ccc(O)cc3)CC2)cc1,15.1% [at 0.0915 µM] (inactive),–
Cc1cnc(NC(=O)CSc2nnc(C)s2)s1,-2.24% (inactive),–
CC(=O)c1cccc(NC(=O)C2CCCN2S(=O)(=O)c2cccc3nsnc23)c1 (stereo not given),2.82% (inactive),–
Cc1cccc(-n2ncc(C#N)c2-n2cccc2)c1,-4.9% (inactive),–
COc1ccc(OC(C)C(=O)Nc2cccnc2)cc1 (stereo not given),4.53% (inactive),–
Cc1cc2oc(=O)cc(-c3ccccc3)c2c(C)c1-c1ccc(OC(F)(F)F)cc1,-5.36% [at 0.0915 µM] (inactive),–
O=C1OCCN1C(=O)[C@H]1[C@H](c2ccc(F)cc2)C(c2ccccc2)=NN1c1ccc(Br)cc1,-15.7% [at 0.0915 µM] (inactive),–
COc1ccc(Oc2c(Cl)cnn(-c3ccccc3)c2=O)cc1,-7.51% (inactive),–
CCN(CC)C(=O)CSc1nnc(-c2cccc(OC)c2)o1,2.94% (inactive),–
COC(=O)C1C(=O)NCC1c1ccc(OC)cc1 (stereo not given),1.92% (inactive),–
CCOC(=O)c1cnc(SC)nc1Sc1ccc(Cl)cc1Cl,6.61% (inactive),–
O=C(CSCc1ccc(Cl)cc1)N1CCCCC1,1.73% (inactive),–
CS(=O)(=O)N(CC(=O)Nc1ccc(F)cc1F)c1cccc([N+](=O)[O-])c1,-23% (inactive),–
COc1cccc(N=c2oc3c(C)ncc(CO)c3cc2C(N)=O)c1,-13.3% (inactive),–
c1cnc(Nc2nc(-c3ccc4ccccc4c3)cs2)nc1,-9.83% (inactive),–
Cc1cc2oc(=O)cc(-c3ccccc3)c2c(C)c1/C=C/c1ccc(F)cc1,-8.43% [at 0.0915 µM] (inactive),–
COc1ccc(CN2CN(C(C)C)CSC2=S)cc1,–,5.01 µM (active)
O=C(NCc1ccco1)C1CCCN(S(=O)(=O)c2ccccc2)C1 (stereo not given),-2.62% (inactive),–
Cc1ccc(CNC(=O)CCNS(=O)(=O)c2cccc3nonc23)cc1,-1.56% (inactive),–
CCC(C)N1C(=O)S/C(=C/c2ccc(Sc3nc4ccccc4[nH]3)o2)C1=O (stereo not given),42.9% (inactive),–
O=C(NCc1ccco1)C1(c2ccc(Cl)cc2)CCCC1,-3.03% (inactive),–
CCOCCCNC(=O)C(NC(=O)c1ccc(=O)[nH]c1)c1ccc(C)cc1 (stereo not given),3.28% (inactive),–
CC(=O)c1ccc2c(ccc3ccccc32)c1,-0.686% (inactive),–
